SMILES strings stand for the structures. Compounds without any hit were thinned out: in the full panel of roughly 83,000, 20% have a hit.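 In brief: 96-well plates, 48 h treatment, single concentration, percent growth endpoint.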 Activity calls are given as the source filed them. The calls were made as follows: active = growth percent below 10; inactive = the rest.

In the experiment the test system is UACC-62 melanoma. The experiment is described as follows: NCI-60 one-dose screen, 48 h (100 = growth as untreated, 0 = no growth, -100 = all killed). The conditions noted are these: 10 µM unless noted.
As to `O=C1/C(=C\c2ccc(Br)o2)SC(=S)N1CCc1ccc(O)cc1`, the growth was 64% (inactive).

Turning to `N#CC1=C(N)Oc2ccc3ccccc3c2C1c1ccccc1` (stereo not given), the growth is 18.6% (inactive).

Turning to `N#CC1=C(N)Oc2ccc3ccccc3c2C1c1ccccc1Cl` (stereo not given), the growth was 24.2% (inactive).

Regarding `CCSc1sc(-c2ccc(C)cc2)nc1[P+](c1ccccc1)(c1ccccc1)c1ccccc1`, the growth was -42.5% (active).

Turning to `Fc1ccc2nc(-c3cc(-c4ccc5c(c4)OCO5)n[nH]3)[nH]c2c1`, the growth was 53.7% (inactive).

As for `CC(=O)c1c(C)[nH]c(-c2nc3ccc(N4CCN(C)CC4)cc3[nH]2)c1-c1ccc2c(c1)OCCO2`, the growth was 20.9% (inactive).

For `COc1cc2nc(Cl)nc(Nc3cccc(C(=O)/C=C/c4ccc(Br)cc4)c3)c2cc1OC`, the growth is 81.5% (inactive).

As for `COc1c(N)c2c(c([N+](=O)[O-])c1OC)C(=O)OC2`, the growth is 102% (inactive).

Consider `N#C/C(=C\c1ccc(-c2cccc(C(F)(F)F)c2)o1)c1nc(-c2ccco2)cs1`, for which the growth was 78.1% (inactive).

Turning to `C=C(C)[C@@H]1CC[C@]2(CN)CC[C@]3(C)[C@H](CC[C@@H]4[C@@](C)(CCCN)[C@H](C(=C)C)CC[C@]43C)[C@@H]12`, the growth was 100% (inactive).

Consider `Nc1ccccc1NC(=O)c1ccc(CN2CCC/C(=C\c3ccccn3)C2=O)cc1`, for which the growth is -23.6% (active).

Take `O=c1c2sc3ncc(Br)cc3c2ncn1-c1cccc(Cl)c1`: the growth is 80.3% (inactive).

Turning to `CCN1CCN(C(=O)[C@]23CCC(C)(C)C[C@@H]2C2=CC[C@@H]4[C@@]5(C)C/C(=C/c6ccncc6)C(=O)C(C)(C)[C@@H]5CC[C@@]4(C)[C@]2(C)CC3)CC1`, the growth is -86% (active).

`Cc1ccc(-c2nc([P+](c3ccccc3)(c3ccccc3)c3ccccc3)c(N3CCOCC3)o2)cc1`: the growth is -29.4% (active).

For `CCCCn1c(-c2ccc(O)cc2)cn2c3c(=O)[nH]c(=O)n(C)c3nc12`, the growth was 51.2% (inactive).

For the molecule `CN(C)CCCC1(c2ccc(F)cc2)OCc2cc(-c3ccc(C(F)(F)F)nc3)ccc21` (stereo not given), the growth was 86.1% (inactive).

Consider `Nc1c2c(nc3ccc(Cl)cc13)CC(c1ccc(O)cc1)CC2=O` (stereo not given), for which the growth is 32.8% (inactive).

Turning to `N#Cc1c(-c2ccco2)nc2c(c(-c3ccccc3)nn2-c2ccccc2)c1-c1ccc(O)cc1`, the growth was 89.2% (inactive).

Regarding `COc1ccc(OC)c(-c2c(C#N)c(-c3ccco3)nc3c2c(-c2ccccc2)nn3-c2ccccc2)c1`, the growth was 76.6% (inactive).

With `N#CC1=C(N)Oc2c(c(N)nn2-c2ccccc2)C1c1ccc(Cl)cc1` (stereo not given), the growth was 86% (inactive).

Take `O=C(O)c1cccc2c1Cc1cc([N+](=O)[O-])ccc1-2`: the growth was 102% (inactive).

On to `CCN1CCN(C(=O)[C@]23CCC(C)(C)C[C@H]2C2=CC[C@@H]4[C@@]5(C)CC/C(=N/O)C(C)(C)[C@@H]5CC[C@@]4(C)[C@]2(C)CC3)CC1`, for which the growth was 87.9% (inactive).

In the case of `Cc1ccc(NC2CC(=O)N(c3c(C)cc(C)cc3C)C2=O)c(C)c1` (stereo not given), the growth was 94.3% (inactive).

Consider `NCCNc1nc(-c2ccccc2)nc2nc(-c3ccccc3)oc12`, for which the growth was 99.9% (inactive).

Regarding `CCCCCC1CCCCN1C(=O)OCC` (stereo not given), the growth was 105% (inactive).

Take `COc1ccc(-c2cc(/C=C/C(=O)c3ccc(N)cc3)[nH]n2)cc1`: the growth was 24.7% (inactive).

For `COc1ccc2nc(-c3cc(-c4cc(OC)c(OC)c(OC)c4)n[nH]3)[nH]c2c1`, the growth is -53.6% (active).

Regarding `COc1ccc(/C=C(\C#N)c2cc3ccccc3n2S(C)(=O)=O)cc1`, the growth is 58.1% (inactive).

As to `CC1c2ccccc2N(S(=O)(=O)c2ccccc2)C1C` (stereo not given), the growth was 71.6% (inactive).

With `CC1(C)CC[C@]2(C(=O)NCCNCCN)CC[C@]3(C)C(=CC[C@@H]4[C@@]5(C)CCC(=O)C(C)(C)[C@@H]5CC[C@]43C)[C@@H]2C1`, the growth was -89.3% (active).

In the case of `C=C(C)[C@@H]1CC[C@]2(C)[C@H](CC[C@@H]3[C@H]4[C@H]5OC[C@@]4(CCC5(C)C)CC[C@]32C)[C@@]1(C)CCCN`, the growth is 98.5% (inactive).

`COc1cc2nc(Cl)nc(Nc3cccc(C(=O)/C=C/c4ccc(F)cc4)c3)c2cc1OC`: the growth was 51.5% (inactive).

With `CC[C@H](CC[C@@H](C)[C@H]1CC[C@H]2[C@@H]3/C(=C/c4cccnc4)C(=O)C4=CC(=O)CC[C@]4(C)[C@H]3CC[C@]12C)C(C)C`, the growth was 76.6% (inactive).

In the case of `COc1ccc(CCN2C(=O)C(C)(C)SC2=S)cc1OC`, the growth is 92.7% (inactive).

With `C=C(C)[C@@H]1CC[C@]2(C(=O)N3CCN(C)CC3)CC[C@]3(C)[C@H](CC[C@@H]4[C@@]5(C)C/C(=C/c6ccc(C(F)(F)F)cc6)C(=O)C(C)(C)[C@@H]5CC[C@]43C)[C@@H]12`, the growth was 96.3% (inactive).

These data come from PubChem BioAssay (NCI).
